From the antibiotic and cytotoxicity screens of Wong et al. (2023)
Screen size: about 39,000 compounds; about 3,300 (8.5%) were called active. Many of the other results were omitted from the sample, so actives are more common in it than they were.

System: HepG2
Assay: cytotoxicity call (relative viability < 0.9)
Details: 10 µM

**Q.** `C[C@@H]1CN([C@@H](C)CO)C(=O)Cc2cc(NS(=O)(=O)c3cccs3)ccc2O[C@@H]1CN(C)S(=O)(=O)c1cn(C)cn1` was tested. Which cytotoxicity call did it give?
**A.** inactive

**Q.** With `COc1ccc(NC(=O)Nc2ccc3c(c2)C(=O)N([C@@H](C)CO)C[C@@H](C)[C@@H](CN(C)Cc2ccc4c(c2)OCO4)OCCCC[C@@H](C)O3)cc1` as the compound, how does the cytotoxicity call read?
**A.** inactive

**Q.** With `C[C@@H]1CN([C@H](C)CO)C(=O)c2cc(NC(=O)c3ccccc3)ccc2O[C@@H](C)CCCCO[C@H]1CN(C)S(=O)(=O)c1ccc(F)cc1` as the compound, how does the cytotoxicity call read?
**A.** active

**Q.** For `C[C@@H]1CN([C@@H](C)CO)C(=O)Cc2cc(NS(=O)(=O)c3ccc(Cl)cc3)ccc2O[C@@H]1CN(C)Cc1ccc(Oc2ccccc2)cc1`, which cytotoxicity call is on record?
**A.** active

**Q.** `COc1ccc2c(=O)cc(-c3ccccc3OC)oc2c1` was tested. Which cytotoxicity call did it give?
**A.** inactive

**Q.** With `COc1ccc([Si](C)(C)[C@H]2[C@H](CCO)O[C@@]3(C(=O)N(Cc4cccc(N5CCCCC5=O)c4)c4ccccc43)[C@@H]2C)cc1` as the compound, how does the cytotoxicity call read?
**A.** inactive

**Q.** Which cytotoxicity call does the source give for `C[C@@H]1CN([C@H](C)CO)C(=O)Cc2cc(NC(=O)Nc3cccc4ccccc34)ccc2O[C@H]1CN(C)C(=O)Nc1cccc2ccccc12` here?
**A.** inactive

**Q.** Which cytotoxicity call does the source give for `C[C@@H]1CN([C@@H](C)CO)C(=O)c2cc(NC(=O)Nc3ccc(C(F)(F)F)cc3)ccc2O[C@@H]1CN(C)Cc1ccc(C(=O)O)cc1` here?
**A.** inactive

**Q.** `O=C(Cc1ccccc1)NCCN1CCOCC1` was tested. Which cytotoxicity call did it give?
**A.** inactive

**Q.** How did the cytotoxicity call turn out when `Cc1ccc(S(=O)(=O)Nc2ccc3c(c2)C(=O)N([C@@H](C)CO)C[C@H](C)[C@@H](CN(C)C(=O)Nc2ccc(F)cc2)OCCCC[C@@H](C)O3)cc1` was run?
**A.** inactive

**Q.** For `C[C@H]1CCCCO[C@H](CN(C)Cc2ccccc2)[C@@H](C)CN([C@@H](C)CO)C(=O)c2cc(NC(=O)Nc3ccccc3)ccc2O1`, which cytotoxicity call is on record?
**A.** inactive

**Q.** How did the cytotoxicity call turn out when `Cc1cc(C(=O)Nc2cccc3c2O[C@H](CN(C)Cc2ccc(C(=O)O)cc2)[C@H](C)CN([C@@H](C)CO)C3=O)n(C)n1` was run?
**A.** inactive

**Q.** How did the cytotoxicity call turn out when `C[C@H]1CN([C@@H](C)CO)C(=O)c2cc(NC(=O)Nc3cccc4ccccc34)ccc2O[C@@H]1CN(C)Cc1ccncc1` was run?
**A.** inactive

**Q.** With `CC(=O)N1[C@@H]2Cn3c(ccc(-c4ccccc4)c3=O)[C@H]1[C@@H](C(=O)NCCCN1CCOCC1)[C@@H]2CO` as the compound, how does the cytotoxicity call read?
**A.** inactive

**Q.** Which cytotoxicity call does the source give for `COc1ccc(-c2cnc3c(c2)C(=O)N([C@@H](C)CO)C[C@@H](C)[C@H](CN(C)C(=O)C2CCOCC2)O3)cc1` here?
**A.** inactive

**Q.** How did the cytotoxicity call turn out when `CO[C@@H]1CN(C)C(=O)c2ccc(NC(=O)Nc3ccccc3F)cc2OC[C@@H](C)N(C(=O)Nc2ccccc2F)C[C@H]1C` was run?
**A.** inactive

**Q.** How did the cytotoxicity call turn out when `CC(C)COCC(CN(Cc1ccccc1)c1ccccc1)N1CCCC1.Cl` (centres undefined) was run?
**A.** active

**Q.** Which cytotoxicity call does the source give for `C[C@@H]1CCCCO[C@H](CN(C)C(=O)C2CCCCC2)[C@@H](C)CN([C@H](C)CO)C(=O)c2cc(NS(=O)(=O)c3ccc(Cl)cc3)ccc2O1` here?
**A.** inactive

**Q.** For `COc1ccc(S(=O)(=O)Nc2ccc3c(c2)C(=O)N([C@H](C)CO)C[C@@H](C)[C@@H](CN(C)S(=O)(=O)c2ccc(OC)cc2)O3)cc1`, which cytotoxicity call is on record?
**A.** inactive

**Q.** With `CCS(=O)(=O)N1C[C@]2(C1)CN([C@@H](CO)c1[nH]c3cc(ccc3c12)OC)S(=O)(=O)c1cccc(c1)OC` as the compound, how does the cytotoxicity call read?
**A.** inactive

**Q.** For `COc1ccc(C(=O)Nc2ccc3c(c2)C(=O)N(C)[C@@H]2CC[C@@H](CC(=O)NCC4CC4)O[C@@H]2CO3)cc1`, which cytotoxicity call is on record?
**A.** inactive

**Q.** Which cytotoxicity call does the source give for `CO[C@H]1CN(C)C(=O)c2cc(NS(=O)(=O)CC(F)(F)F)ccc2OC[C@H](C)N(Cc2ccccn2)C[C@@H]1C` here?
**A.** inactive

**Q.** With `C[C@H]1[C@H]([Si](C)(C)F)[C@@H](CCO)O[C@]12C(=O)N(Cc1cccc(N3C(=O)c4ccccc4Oc4ccccc43)c1)c1ccccc12` as the compound, how does the cytotoxicity call read?
**A.** inactive

**Q.** With `Cc1[nH]c(=O)[nH]c(=O)c1S(=O)(=O)N1CCC(C(=O)N[C@H](C)c2ccccc2)CC1` as the compound, how does the cytotoxicity call read?
**A.** inactive

**Q.** With `C[C@H](CO)N1C[C@H](C)[C@H](CN(C)C(=O)Nc2ccc(F)cc2)OCCCC[C@H](C)Oc2ccc(NC(=O)c3ccncc3)cc2C1=O` as the compound, how does the cytotoxicity call read?
**A.** inactive

**Q.** With `NC(=O)c1ccc2nc(-c3ccc(C4(N)CCC4)cc3)c(-c3ccccc3)n2n1` as the compound, how does the cytotoxicity call read?
**A.** inactive

**Q.** `C[C@@H]1CCCCO[C@H](CN(C)Cc2ccc3c(c2)OCO3)[C@H](C)CN([C@@H](C)CO)C(=O)c2cc(NC(=O)C3CCCCC3)ccc2O1` was tested. Which cytotoxicity call did it give?
**A.** active

**Q.** `C[C@H]1CN([C@@H](C)CO)C(=O)Cc2cc(NC(=O)Nc3ccc(F)cc3)ccc2O[C@H]1CN(C)S(=O)(=O)c1ccc(Oc2ccccc2)cc1` was tested. Which cytotoxicity call did it give?
**A.** active

**Q.** How did the cytotoxicity call turn out when `O=C(CCCCCCC(=O)Nc1ccccc1)NO` was run?
**A.** active

**Q.** With `C[C@@H]1CN([C@H](C)CO)C(=O)c2cccc(NS(C)(=O)=O)c2O[C@@H]1CN(C)S(=O)(=O)c1ccccc1` as the compound, how does the cytotoxicity call read?
**A.** inactive

**Q.** For `O=C(NO)c1ccc(C(=O)N/N=C/[C@H](O)[C@@H](O)[C@H](O)[C@H](O)CO)cc1`, which cytotoxicity call is on record?
**A.** inactive

**Q.** How did the cytotoxicity call turn out when `CC1(O)CCC(C(C)(C)O)CC1.O` (centres undefined) was run?
**A.** inactive

**Q.** How did the cytotoxicity call turn out when `C[C@H]1CN([C@@H](C)CO)C(=O)Cc2cc(NC(=O)Nc3cc(Cl)cc(Cl)c3)ccc2O[C@H]1CN(C)S(=O)(=O)c1ccc(Oc2ccccc2)cc1` was run?
**A.** active

**Q.** `C[C@H]1CN([C@@H](C)CO)C(=O)Cc2cc(NC(=O)Nc3cccc4c3CCCC4)ccc2O[C@H]1CN(C)S(=O)(=O)c1ccc(Oc2ccccc2)cc1` was tested. Which cytotoxicity call did it give?
**A.** active

**Q.** With `C[C@H]1CN([C@@H](C)CO)C(=O)Cc2cc(NC(=O)CCN3CCOCC3)ccc2O[C@@H]1CN(C)S(=O)(=O)c1ccc(Cl)cc1` as the compound, how does the cytotoxicity call read?
**A.** inactive

**Q.** Which cytotoxicity call does the source give for `COc1cc2c(cc1OC)C(=O)OC2` here?
**A.** inactive

**Q.** Which cytotoxicity call does the source give for `CC(C)NC(=O)N(C)C[C@@H]1OCCCC[C@H](C)Oc2ccc(NC(=O)Nc3cccc4ccccc34)cc2C(=O)N([C@@H](C)CO)C[C@H]1C` here?
**A.** inactive

**Q.** How did the cytotoxicity call turn out when `COc1ccc(NC(=O)Nc2ccc3c(c2)C(=O)N([C@H](C)CO)C[C@@H](C)[C@H](CN(C)C(=O)C2CCCCC2)OCCCC[C@@H](C)O3)cc1` was run?
**A.** active

**Q.** How did the cytotoxicity call turn out when `C[C@@H]1CN([C@H](C)CO)C(=O)c2cc(C#CCN(C)C)cnc2O[C@@H]1CN(C)C(=O)Nc1cccc(F)c1` was run?
**A.** inactive

**Q.** Which cytotoxicity call does the source give for `COc1ccc(NC(=O)Nc2ccc3c(c2)C(=O)N([C@@H](C)CO)C[C@@H](C)[C@@H](CN(C)CC2CCCCC2)OCCCC[C@H](C)O3)cc1` here?
**A.** inactive

**Q.** With `COc1ccc(CN(C)C[C@@H]2OCCCC[C@@H](C)Oc3ccc(NS(=O)(=O)c4ccc(OC)cc4)cc3C(=O)N([C@H](C)CO)C[C@H]2C)cc1` as the compound, how does the cytotoxicity call read?
**A.** inactive

**Q.** With `C[C@H](N)c1ccc(Cl)cc1` as the compound, how does the cytotoxicity call read?
**A.** inactive

**Q.** `COc1ccc(S(=O)(=O)Nc2ccc3c(c2)C(=O)N([C@@H](C)CO)C[C@H](C)[C@H](CN(C)Cc2ccc(Cl)c(Cl)c2)O3)cc1` was tested. Which cytotoxicity call did it give?
**A.** inactive

**Q.** How did the cytotoxicity call turn out when `CC(C)NC(=O)N(C)C[C@@H]1Oc2c(NS(=O)(=O)c3cn(C)cn3)cccc2C(=O)N([C@@H](C)CO)C[C@H]1C` was run?
**A.** inactive
